In all, about 2,400 compounds went through this assay and about 580 (24%) were called active. These entries were drawn from the full list. Values without a mark were called inactive.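 Rule for the calls: active = activity change at or above the mean plus 3 SD of buffer wells without dofetilide, per plate; inactive = the rest.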
Target: Potassium voltage-gated channel subfamily KQT member 2 (Rattus norvegicus) (UniProt O88943)
Assay: KCNQ2 potentiation in CHO cells – cell-based, FluxOR thallium flux, counter-screen for hERG block protector project, confirmation (AID 1942);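 note: normalized value minus buffer-control mean plus three SD of buffer wells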
Conditions: FluxOR thallium flux fluorescence, at 10 µM, hits give high values

Potassium voltage-gated channel subfamily KQT member 2 (Rattus norvegicus), sequence (O88943 whole entry, looked up): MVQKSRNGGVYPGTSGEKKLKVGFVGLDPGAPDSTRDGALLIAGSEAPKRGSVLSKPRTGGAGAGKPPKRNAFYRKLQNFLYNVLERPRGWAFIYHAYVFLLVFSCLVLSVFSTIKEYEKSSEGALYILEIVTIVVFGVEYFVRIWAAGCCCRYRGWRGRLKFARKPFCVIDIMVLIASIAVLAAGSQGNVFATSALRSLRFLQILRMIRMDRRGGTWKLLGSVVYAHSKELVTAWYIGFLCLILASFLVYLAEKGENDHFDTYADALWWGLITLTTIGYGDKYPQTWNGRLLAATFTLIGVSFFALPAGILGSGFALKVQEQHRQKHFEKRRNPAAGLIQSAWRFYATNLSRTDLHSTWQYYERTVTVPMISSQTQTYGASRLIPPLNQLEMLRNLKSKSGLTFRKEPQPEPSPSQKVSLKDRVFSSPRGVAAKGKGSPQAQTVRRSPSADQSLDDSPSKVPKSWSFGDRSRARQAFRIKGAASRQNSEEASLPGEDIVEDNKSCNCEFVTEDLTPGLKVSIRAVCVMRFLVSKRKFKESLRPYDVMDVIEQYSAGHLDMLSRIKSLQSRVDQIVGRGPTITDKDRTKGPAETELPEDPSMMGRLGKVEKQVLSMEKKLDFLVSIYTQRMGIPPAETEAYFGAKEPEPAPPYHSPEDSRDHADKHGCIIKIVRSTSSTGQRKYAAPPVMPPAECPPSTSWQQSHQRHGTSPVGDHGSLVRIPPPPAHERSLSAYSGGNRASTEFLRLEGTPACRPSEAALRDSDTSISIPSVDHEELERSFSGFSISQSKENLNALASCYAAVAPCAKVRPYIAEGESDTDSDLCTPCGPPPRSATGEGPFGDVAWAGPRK

Compound | activity change, less the hit threshold
Cn1sc(NC(=O)c2cccc(Cl)c2)nc1=O | -5.4%
CCOC(=O)C1CCN(C(=O)CCS(=O)(=O)c2ccc3c(c2)CCN3C(=O)CC)CC1 | -16.7%
Cn1ccnc1C(O)c1cccc(OCc2ccccc2)c1 (configuration not stated) | -25.3%
C/C(=N\Nc1nc2ccccc2nc1C)c1ccccc1O | 7.3% (active)
CC(Oc1ccc(Cl)cc1)/C(N)=N/O (configuration not stated) | -19.6%
O=C(c1cccc(C(F)(F)F)c1)C1CCCN(C(=O)CCn2cnnn2)C1 (configuration not stated) | -8.8%
COc1ccc(Br)cc1CNc1ccccc1 | -21.6%
CCc1nnc(NS(=O)(=O)c2ccc(NC(=S)NC(=O)/C=C/c3ccc(OC)cc3)cc2)s1 | -7.3%
CCCOc1ccc(C(=O)N(CC(C)C)c2c(N)n(Cc3ccccc3)c(=O)[nH]c2=O)cc1 | -17.9%
CCOc1ccc2nc(N3C(=O)/C(=C/c4ccc(Cl)cc4)NC3=S)sc2c1 | -21.3%
Cc1ccc(OCC(=O)NC(=S)Nc2ccc(Br)cn2)cc1C | -11.2%
Cc1ccc(-c2csc(=S)[nH]2)cc1 | 83.7% (active)
O=C1C(=O)N(CCN2CCOCC2)C(c2cccnc2)/C1=C(/O)c1ccc(Cl)cc1 (configuration not stated) | -17.6%
COc1ccccc1CNC(=O)CCCC(=O)n1ncc2cc(C)ccc21 | -14.9%
CCOC(=O)c1cnn(-c2nc(SC)nc3sc4c(c23)CCCC4)c1N | -23.6%
CCn1c(SC(C)C(=O)O)nc2sc3c(c2c1=O)CCC3 (configuration not stated) | 25.4% (active)
COC(=O)c1sccc1NC(=S)N1CCN(C)CC1 | -22.7%
O=C(CN1C(=O)c2ccccc2S1(=O)=O)NCCSCc1ccccc1Cl | -15.3%
N#Cc1cccc(NC(=O)c2nc(-c3ccccc3)n(-c3ccccc3)n2)c1 | -22.3%
CCOC(=O)c1[nH]cnc1C(=O)Nc1ccc([N+](=O)[O-])cc1 | -11.7%
O=C1CC(O)(C(F)(F)F)Oc2c1ccc1ccccc21 (configuration not stated) | 28.3% (active)
COc1cccc(NC(=O)c2nn(-c3ccc(OC)cc3OC)c(=O)c3ccccc23)c1 | -13.8%
Cc1ccc(CS(=O)(=O)c2ncc(Cl)c(C(=O)Nc3nnc(C)s3)n2)cc1 | -0.8%
COc1ccccc1C(=O)NNC(=O)C(=O)Nc1cccc(Cl)c1C | 131% (active)
O=C(O)CCCNC(=O)c1nn(Cc2ccccc2)c(=O)c2ccccc12 | -5.2%

Compound | activity change, less the hit threshold
CSc1nc2c(c(=O)[nH]1)C(c1ccc(Cl)cc1)CC(=O)N2 (configuration not stated) | -14%
COc1ccc(C(=O)CC(=O)C(=O)Nc2ccccc2OC)cc1 | -10.2%
O=C(OCc1ccccc1)C1=NNC2C(=O)N(c3ccc(Br)cc3)C(=O)C12 (configuration not stated) | -11.1%
CCC(C)C(NC(=O)C(C)NC(=O)CNC(=O)CNC(=O)OCc1ccccc1)C(=O)OC (configuration not stated) | -19.3%
O=c1c2[nH]c3ccccc3c2nc2n1CCCS2 | 9.5% (active)
O=C(NNC(=S)Nc1ccccc1)c1cccc(S(=O)(=O)N2CCOCC2)c1 | -7.9%
CC(=O)C1=C(O)C(=O)N(c2cccnc2)C1c1ccc(Cl)cc1 (configuration not stated) | -25.8%
Clc1cccc(-c2ccc(C=Nc3ccc(N4CCOCC4)cc3)o2)c1Cl | -8.8%
COc1cc(OC)c(C2=NOC(C(=O)Nc3ccc4c(c3)OCO4)C2)cc1Cl (configuration not stated) | -22.1%
COc1cccc2sc(Nc3nc(-c4ccccn4)cs3)nc12 | 20.3% (active)
O=C(c1ccccc1)c1nccn1-c1ccc(Cl)nn1 | -7.9%
CCOc1ccc(-c2cccc(NC(=O)c3ccc(Br)o3)c2)nn1 | -30.4%
CCOC(=O)CN1C(=O)SC(Nc2ccc(C)cc2)C1=O (configuration not stated) | -7%
Cc1cc(=O)oc(C)c1C(=O)NCCC(C)C | -6.2%
Cc1ccc(Cn2c(O)c(N=NC(=S)Nc3ccccc3F)c3ccccc32)cc1 | -11.4%
Cc1cc(=S)[nH]c2c(C)cccc12 | -3.9%
CCOC(=O)N1CCN(C(=O)c2ccc(CN(c3ccc(C)c(C)c3)S(C)(=O)=O)cc2)CC1 | -15.6%
COc1ccc(NC(=O)CCN2C(=O)C3C4C=CC(C4)C3C2=O)cc1 (configuration not stated) | -21.1%
CCOC(=O)c1c(NC(=S)NC)sc2c1CCCC2 | 13% (active)
CSc1nc2c(c(=O)[nH]1)C(c1ccccc1Cl)CC(=O)N2 (configuration not stated) | -20.4%
O=C(Nc1ccccc1)N1CCSc2cc(Cl)ccc21 | -9.1%
CCCCCCCCCCn1c2c(c(=N)c3c1CCC3)CCC2 | 26.3% (active)
COc1ccc2nc(NC(=S)NC(=O)c3ccco3)sc2c1 | 27.9% (active)
Cn1ncc2c(NNC(=O)Cc3ccccc3)ncnc21 | -14.4%
CCCn1c(O)c(N=NC(=O)c2ccco2)c2ccccc21 | 86.7% (active)

Compound | activity change, less the hit threshold
CCN(CC)C(=S)NC(=O)c1ccc(Cl)cc1Cl | 9% (active)
COc1ccc(-c2nn(-c3ccccc3)cc2C(=O)Nc2cccc(C(=O)O)c2)cc1[N+](=O)[O-] | -18.7%
COc1cc(/C=N/Nc2nc(N3CCCC3)nc(N3CCCC3)n2)ccc1OCc1ccccc1F | -23.8%
CCn1c(=O)c(-[n+]2ccccc2)c(O)c2ccccc21 | -27.1%
O=C(NC(=S)NCc1ccccc1)c1cccs1 | 5.6% (active)
Cc1snnc1C(=O)NC(=S)Nc1ccccc1 | 30.3% (active)
CCOC(=O)c1sc(NC(=S)NC(=O)c2ccco2)nc1C | 4.8% (active)
O=C(NC(=S)Nc1ccccc1N1CCCC1)c1ccc([N+](=O)[O-])cc1 | -8.4%
CCCN(CC1CC1)C(=S)Nc1ccccc1F | -17.8%
CNC(=O)NC(=O)C(C)N1CCN(C/C=C/c2ccccc2)CC1 (configuration not stated) | -19.2%
Cc1ccc(C)c(NC(=S)NC(=O)c2cncc(Br)c2)c1 | -2.9%
Cc1ccc(C)c(Cn2c(O)c(N=NC(=S)Nc3ccccc3F)c3ccccc32)c1 | -11.3%
Cc1cc(=O)oc2c3c(cc(OCC(=O)N[C@@H](Cc4ccccc4)C(=O)O)c12)OC(C)(C)CC3 | -6.7%
CCN(CC)c1ccc(/C=c2\sc3nnc(-c4ccccc4Cl)n3c2=O)cc1 | -31.7%
C=CCN(c1ccc(Cl)cc1)S(=O)(=O)c1cccc(C(=O)O)c1 | 4.4% (active)
c1ccc(Oc2cccc(OCCn3cncn3)c2)cc1 | -14.9%
COc1ccc(CCNC(=O)CC(NS(=O)(=O)c2ccc(NC(C)=O)cc2)C(C)C)cc1OC (configuration not stated) | -17.8%
CCCc1nc(SCC(=O)Nc2cc(C)on2)c2ccccc2n1 | -19.7%
O=C(CCc1ccccc1)Nc1nnc(-c2ccccn2)o1 | -17.4%
CCCN(Cc1ccccc1)C(=S)NC(=O)c1ccccc1[N+](=O)[O-] | 92.5% (active)
O=C(NC(=S)NCCc1ccccc1)c1cccc(Cl)c1 | -22.4%
CC(C)C(=O)Nc1ccc2c(c1)Cc1cc(NC(=O)C(C)C)ccc1-2 | -17.9%
CC/C(=N\NC(=O)c1nnn(-c2nonc2N)c1-c1cccs1)c1ccccc1 | -13.9%
CCOC(=O)c1c(C=O)c(C)n(Cc2ccccc2)c1C | -14.5%
Cc1ccc(C(=O)CC(=O)c2ccc(C)cc2O)cc1 | -9.3%

Compound | activity change, less the hit threshold
O=C(NCC1CCCO1)c1ccc2c(=O)n(Cc3ccco3)c(SCC(=O)N3CCCC3)nc2c1 (configuration not stated) | 3.2% (active)
CCCc1cc(C(=O)NNC(=S)Nc2cccc(C)c2)cs1 | -16.5%
CC(C)(C)SCCNC(=O)CN1C(=O)c2ccccc2S1(=O)=O | -13.2%
O=c1oc2ccccc2c(NC2CCCCC2)c1NS(=O)(=O)c1ccc(Cl)cc1 | -14.5%
O=c1c2cc(Cl)ccc2nc(-c2ccc(Cl)c(Cl)c2)n1O | 127% (active)
CC(C)OC(=O)N(C)c1ccc(C(O)(C(F)(F)F)C(F)(F)F)cc1 | -9.3%
COc1ccc(N2CCN(C(=O)c3ccc(-c4ccccc4)cc3)CC2)cc1 | -20%
Cc1ccc(CNC(=O)C2=CCN(S(=O)(=O)c3ccc(C)cc3)CC2)cc1 | -15.1%
O=C(O)COc1ccc(NC(=O)c2ccc3c(c2)C(=O)N(C2CCCCC2)C3=O)cc1 | -6.7%
COc1ccccc1NC1=C(NC(C)=O)C(=O)c2ccccc2C1=O | 14.4% (active)
CC12CCC(C(=O)NCc3ccc4c(c3)OCO4)(CC1=O)C2(C)C (configuration not stated) | -5.5%
Cc1cc(C)cc(-n2ncc3c2CCCC3NC(=O)c2csnn2)c1 (configuration not stated) | -28.6%
Cc1ccc(C(=O)Nc2nc3ccccc3c(=O)s2)cc1 | -1.3%
CSC(=S)N/N=C/c1ccc(Br)cc1 | -6.8%
O=C(NC(=S)Nc1nc2ccccc2s1)c1cccs1 | 7.1% (active)
COc1ccc(CCn2c(S)nc3ccccc3c2=O)cc1 | -6.5%
O=C(COC(=O)C1C2CC3OC(=O)C1C3C2)Nc1ccc(Cl)cc1 (configuration not stated) | -17.9%
O=C(O)Cn1cc(CN2CCOCC2)c2ccccc21 | -20.4%
COc1cc(Br)cc(/C=N/NC(=O)Cc2ccccc2)c1O | -9.1%
CCOc1ccc(NC(=S)NS(=O)(=O)c2cc(Br)ccc2OCC)cc1 | 35.9% (active)
O=C(NCCCN1CCCC1=O)c1ccc(OC(F)(F)F)cc1 | -19.5%
CCOC(=O)N/N=C\c1ccc(-c2cc(Cl)ccc2Cl)o1 | -17.6%
